Sequences and labels used below:
B1: chr1:232398519:232398625:-|3pUTR|ENSG00000116991|unk|total|mutant (ssRNA)
RNA: GGGAGUUCUACAGUCCGACGAUCACAGCCGUUUUAUUUCCACAGCCACAUUACCACCGCAAUAAGAAAGGAGGCACCGUACACCGUUGGAAAAGCUUUGUGGGGGGAUUAAAAAAAAAAAAAAGCACUGUUGUGUUUAACACUCAACAGAGGAUUGAGCAUCA
B2: chr18:68676332:68676434:-|3pUTR|ENSG00000166479|msi1_unk|total|mutant (ssRNA)
RNA: GGGAGUUCUACAGUCCGACGAUCAUCAAGAUUAUGAGGUUAAAAAUAAUGUGGUUUUAUACCGCACCGUGGUUUUAUUUUGUCCGUUAUUUUUAAAGGAGAAGAAAUGUUACUUUUUAACUUUAUACUCAGUUGCAUUAUCAUCAACAGAGGAUUGAGCAUCA
B3: chr19:34469546:34469571:+|3pUTR|ENSG00000126261|msi1_unk|FALSE|overlapping (ssRNA)
RNA: GGGAGUUCUACAGUCCGACGAUCGUUGCCUUUUUAAUGUAAAUACCCGUAGGUAUCAUUAAUAGUUUCAAAAUAUUGUGGUUUAGUAAAGUUGAUACCUGGUUAUAAAUAUUAUGCCUUUAUUUUUGGCUAGAAGAAGAAUUACAACAGAGGAUUGAGCAUCA
B4: chr4:65323451:65323552:-|3pUTR|ENSG00000145242|msi1|FALSE|unique (ssRNA)
RNA: GGGAGUUCUACAGUCCGACGAUCAUCAAGAAAAAGUACAAUACAGGGUGUAUAUUUAUUUUUUGUGUUAUAAAGUUUACUUUUAGUUGCUCUUCUAGAGAUUAUUAGGUAAUAAAUGUGUAUAUACUGUAUAAUUUGCAAUAUCAACAGAGGAUUGAGCAUCA
B5: ENSG00000136451:be:win_3201|3pUTR|ENSG00000136451|bound_else_gene|NA|bound_elsewhere_windowed (ssRNA)
RNA: GGGAGUUCUACAGUCCGACGAUCAACAGUUCUAGGGGGUUGAACUACAUAGUAAAAAAAUAAAAUAAAUAGUACUUAGUGUAAAAUAAUUUUAUAAAUGAUCUUUUGUACUUUAGGACAUUAAAUUGUACAACUUUUGUAUAUCAACAGAGGAUUGAGCAUCA
B6: chr18:68676332:68676434:-|3pUTR|ENSG00000166479|msi1_unk|FALSE|overlapping (ssRNA)
RNA: B2 RNA with C61U, C62A, C66U, C67A, C83U, C84A
B7: ENSG00000198589:be:win_801|CDS|ENSG00000198589|bound_else_gene|NA|bound_elsewhere_windowed (ssRNA)
RNA: GGGAGUUCUACAGUCCGACGAUCUCAUUUUGUUGGAGGCUGUUUGAUUGUAACAUCAAUAAAGUCAAAAGGAAAAGGCUUUCAACACUGUGUGAAAUUUGAUUUCAAGCCACAAAAGUGGUAUAUGGUUACCAUAGUACACAUCAACAGAGGAUUGAGCAUCA
B8: ENSG00000136451:be:win_3151|3pUTR|ENSG00000136451|bound_else_gene|NA|bound_elsewhere_windowed (ssRNA)
RNA: GGGAGUUCUACAGUCCGACGAUCUGAGACAGACUUCCUACAUCAGGGACAGGUAUCUGUGUGUCAUUAUACAAAACAGUUCUAGGGGGUUGAACUACAUAGUAAAAAAAUAAAAUAAAUAGUACUUAGUGUAAAAUAAUUUUACAACAGAGGAUUGAGCAUCA
B9: chr1:232398519:232398625:-|3pUTR|ENSG00000116991|unk|FALSE|unique (ssRNA)
RNA: B1 RNA with C28U, C29A, C56U, C57A, C76U, C77A, C83U, C84A
B10: chr20:1375301:1375603:-|CDS|ENSG00000088832|control|control|control (ssRNA)
RNA: GGGAGUUCUACAGUCCGACGAUCGGUAUGCUCUCUCAUUUGUUUUGUUUUGCUUUCUAGUAUUUACCUUUUAUAUUUUUUUAUAGGUGGCAUAUUUAUACGGUUCAAAAAUAAAAAAAGUGAAAAGUCUCACCCUCAUGCCAUCAACAGAGGAUUGAGCAUCA
B11: chr19:34469546:34469571:+|3pUTR|ENSG00000126261|msi1_unk|total|mutant (ssRNA)
RNA: B3 RNA with U49C, A50C, U62C, A63C, U83C, A84C, U130C, A131C
B12: ENSG00000136451:be:win_3251|3pUTR|ENSG00000136451|bound_else_gene|NA|bound_elsewhere_windowed (ssRNA)
RNA: GGGAGUUCUACAGUCCGACGAUCCUUAGUGUAAAAUAAUUUUAUAAAUGAUCUUUUGUACUUUAGGACAUUAAAUUGUACAACUUUUGUAUAUAUAAAAGCUUAGGAACUUUCUGUUUAGCAGGAAGGCAACACAUUCCUACACAACAGAGGAUUGAGCAUCA
B13: chr16:46660370:46660459:-|3pUTR|ENSG00000069329|msi1_unk|total|mutant (ssRNA)
RNA: GGGAGUUCUACAGUCCGACGAUCAAAAGGAAACCGCUCACCAUACUCCUUUCCAUGUACAUCCAGUGAGGGUUUUAUUACGCCCGGUUUCCCUUCCACCGAUUGUGCCUUUCAGAAAUGCUGAGGCCGGUUUCCCAUUUCUUACAACAGAGGAUUGAGCAUCA
B14: chr8:48920054:48920155:-|CDS|ENSG00000019549|unk|FALSE|unique (ssRNA)
RNA: GGGAGUUCUACAGUCCGACGAUCACCUAUUCAACUUUUUCUGGGCUGGCCAAACAUAAGCAGCUGCACUGCGAUGCCCAGUCUAGAAAAUCUUUCAGCUGUAAAUACUGUGACAAGGAAUAUGUGAGCCUGGGCGCCCUGAAGCAACAGAGGAUUGAGCAUCA
B15: ENSG00000136451:be:win_351|CDS|ENSG00000136451|bound_else_gene|NA|bound_elsewhere_windowed (ssRNA)
RNA: GGGAGUUCUACAGUCCGACGAUCUACCAUCGCUGGGGACAGCAGCCGAACUUCGUUGGUCUCGACCAUUGCAGGCAUCUUGUCAACAGUCACUACAUCUUCCUCGGGCACCAACCCCAGUAGCAGUGCCAGCACCACAGCUAUCAACAGAGGAUUGAGCAUCA
B16: chr8:103427116:103427218:+|CDS|ENSG00000164934|unk|total|mutant (ssRNA)
RNA: GGGAGUUCUACAGUCCGACGAUCGUAUACUGGGAUUGAUCAUCACUGGAAAGAAGCUGUUUUUGCCACAUGUGGACAGCAAGCCGACAUUUGGGAUGAACAAAGAACUAAUCCUAUAUGUUCAAUGACCUGGGGAUUUGACAGCAACAGAGGAUUGAGCAUCA
B17: chrX:48700291:48700392:+|CDS|ENSG00000101945|unk|FALSE|unique (ssRNA)
RNA: GGGAGUUCUACAGUCCGACGAUCGCUCCGUCGCUGGGAGCAGGAGCUCAAUGCCAAGCGCAGCCAUCUGGGACGCAUCACUGUAGAGAAUGAGGUGGACCUGGACGGCCCUCCGCGGGCCUUCGUGUACAUCAAUGAGUACCGCAACAGAGGAUUGAGCAUCA
B18: chr21:14371318:14371404:-|3pUTR|ENSG00000155304|msi1_unk|FALSE|overlapping (ssRNA)
RNA: GGGAGUUCUACAGUCCGACGAUCUAUGAAUAACAAUCUGAAGUCUUUUCAUAAAAAAAAUUAAUAAACUUUAGUUGUACAUUUAGCCAGUGUUAUUUGAAGUAUGUAACUUUUAAAAUAUUAAGUGUCUUGUAUGAUUAGAAUCAACAGAGGAUUGAGCAUCA
B19: chr2:206311781:206311882:+|3pUTR|ENSG00000204186|unk|FALSE|unique (ssRNA)
RNA: GGGAGUUCUACAGUCCGACGAUCUAGUGUUUAGAGUCCUUUCAUUUUAAGAUUCAGAAACAGCCUUUGUCCAACAUUUUCUGUAGAAGAACUUCAUCUUAAUUUAUGUCACAAAAUAAUUUAGCACCGUAUAUAGAAUUUUGUCAACAGAGGAUUGAGCAUCA
B20: chr20:13714314:13714426:-|3pUTR|ENSG00000089048|unk|total|mutant (ssRNA)
RNA: GGGAGUUCUACAGUCCGACGAUCUUUUUCCCGCCAUAAAGGAUGGAAGUCAAGAACUUUUUGUUGUUCCGUCAUGUUAAGUACCGUUUAUGAAAUUAACUUGUAAAUAAAAGUGUAAAAUAUUUUCAUUAUUUUGUACCGCACCAACAGAGGAUUGAGCAUCA
B21: chr10:121957106:121957207:-|3pUTR|ENSG00000107672|msi1|FALSE|bound_elsewhere (ssRNA)
RNA: GGGAGUUCUACAGUCCGACGAUCUGUAUCGUACAUAUUGUAUGAUUCAACAUUUUUAAAGGCAGAUUGUUUUUAGUAAAAUGUAGCUUUUGAUAGUUAAUAAAUUUGUCAUGGUUGUCUUUGAUUAAAGGAAACUCACCGCCACAACAGAGGAUUGAGCAUCA
B22: chr20:13714314:13714426:-|3pUTR|ENSG00000089048|unk|FALSE|unique (ssRNA)
RNA: B20 RNA with C30U, C31A, C68U, C69A, C83U, C84A, C138U, C139A
B23: chr11:69651696:69651723:+|3pUTR|ENSG00000110092|msi1_unk|FALSE|overlapping (ssRNA)
RNA: GGGAGUUCUACAGUCCGACGAUCGAGGAUUAGGUUCCAUCCUUUACGUGUUUAAAAAAAAGCAUAAAAACAUUUUAAAAACAUAGAAAAAUUCAGCAAACCAUUUUUAAAGUAGAAGAGGGUUUUAGGUAGAAAAACAUAUUCCAACAGAGGAUUGAGCAUCA
B24: chr8:30995801:30996592:-|three_prime_utr|ENSG00000172733|control|control|control (ssRNA)
RNA: GGGAGUUCUACAGUCCGACGAUCUUGUUUUUUUUAAUUCAUCAAGCCUUUCGUUUUCAAACCACCAUUUGUCAGCCUUGAGGUAGAGAGACAUAUAGAUUUGAAAAUACUUUCUUAAGAGAUCAUGUAACUAUAUAACUCUGACAACAGAGGAUUGAGCAUCA
B25: chr10:121957106:121957207:-|3pUTR|ENSG00000107672|msi1|total|mutant (ssRNA)
RNA: B21 RNA with U73C, A74C, U83C, A84C, U93C, A94C
B26: chr11:69651696:69651723:+|3pUTR|ENSG00000110092|msi1_unk|total|mutant (ssRNA)
RNA: B23 RNA with U30C, A31C, U83C, A84C, U112C, A113C, U125C, A126C, U129C, A130C
B27: chr11:69651733:69651797:+|3pUTR|ENSG00000110092|msi1_unk|FALSE|overlapping (ssRNA)
RNA: GGGAGUUCUACAGUCCGACGAUCAAAACAUUUUAAAAACAUAGAAAAAUUCAGCAAACCAUUUUUAAAGUAGAAGAGGGUUUUAGGUAGAAAAACAUAUUCUUGUGCUUUUCCUGAUAAAGCACAGCUGUAGUGGGGUUCUAGCAACAGAGGAUUGAGCAUCA
B28: chr2:206311781:206311882:+|3pUTR|ENSG00000204186|unk|total|mutant (ssRNA)
RNA: B19 RNA with U24C, A25C, U31C, A32C, U83C, A84C, U121C, A122C, U133C, A134C
B29: ENSG00000198589:be:win_9051|3pUTR|ENSG00000198589|bound_else_gene|NA|bound_elsewhere_windowed (ssRNA)
RNA: GGGAGUUCUACAGUCCGACGAUCGUAAAUGUAAUUUAAAACAUCUCAAUUAAGUCUGUCUAUCAAUAUUGUUCUUCAAGCAUGUUUUAGACCUAGAAAAGUAUGGUUUGGGGGAGGCUAUUUUAUUGUGUGGUUAGCACAAGGCAACAGAGGAUUGAGCAUCA

Residue numbers refer to the chain shown, from its start. The full ranking holds about 5,800 sequences; the median of “enrichment r” is about 0.54, and the highest 2% start at about 16. What follows is part of a selection rich in the highest values, with near analogues and random picks from the rest.

In the experiment the target is MSI1 full-length (mouse, UniProt Q61474 1-362). Nature of the experiment: nsRBNS (natural sequence RNA bind-n-seq); RBNS binding buffer (assumed for nsRBNS): 25 mM Tris pH 7.5, 150 mM KCl, 3 mM MgCl2, 0.01% Triton X-100, 500 ug/ml BSA, 20 U/ml SUPERase-In, 4 C; UNK is unkempt and MSI1 is Musashi-1; names of the RNAs are library labels; protein concentration not given here; high values mean tight binding.
MSI1 full-length, sequence (Q61474 whole entry): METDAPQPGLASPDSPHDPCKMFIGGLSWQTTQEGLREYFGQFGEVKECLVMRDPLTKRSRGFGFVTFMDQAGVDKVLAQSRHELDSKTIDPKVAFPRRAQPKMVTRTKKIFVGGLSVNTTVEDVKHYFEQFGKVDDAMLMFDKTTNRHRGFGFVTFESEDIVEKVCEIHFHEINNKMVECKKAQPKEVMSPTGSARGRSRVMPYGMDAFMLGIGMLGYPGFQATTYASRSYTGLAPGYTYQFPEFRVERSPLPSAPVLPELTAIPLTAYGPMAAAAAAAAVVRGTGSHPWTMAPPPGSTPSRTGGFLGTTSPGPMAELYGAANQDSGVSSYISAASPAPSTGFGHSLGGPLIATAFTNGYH
With B1, the binding signal was found to be 0.46 enrichment R.

B2: the binding signal turned out to be 0.295 enrichment R. For B3, the binding signal came to 35.8 enrichment R. B4 displayed a binding signal of 11.9 enrichment R. Regarding B5, the binding signal stood at 23.1 enrichment R. B6 yielded a binding signal of 69.1 enrichment R. Turning to B7, the binding signal was found to be 0.264 enrichment R. With B8 the figure was 15.5 enrichment R. As to B9, the binding signal amounted to 18.4 enrichment R. With B10 the figure was 2.12 enrichment R. As to B11, the binding signal came out at 1.89 enrichment R.

B12 had a binding signal of 10.7 enrichment R.

B13 showed a binding signal of 0.39 enrichment R.

As to B14, the binding signal was determined as 0.478 enrichment R.

The molecule B15 came in with a binding signal of 0.413 enrichment R. For B16, the binding signal was determined as 0.362 enrichment R. As for B17, the binding signal was 0.398 enrichment R. For B18 the value was 6.15 enrichment R; for B19, 16.7 enrichment R; for B20, 0.796 enrichment R.

Molecule B21 had a binding signal of 17.9 enrichment R. For B22 the value was 58.4 enrichment R; for B23, 17.8 enrichment R.

With B24, the binding signal was found to be 0.712 enrichment R. Take B25: the binding signal was determined as 0.237 enrichment R. For B26 the value was 0.383 enrichment R; for B27, 13.6 enrichment R; for B28, 0.669 enrichment R.

B29 had a binding signal of 3.05 enrichment R.

Values taken from paper PMC12136788.
